Measured values published in PubChem BioAssay (EPA / NIEHS).
“And” between values parts separate entries of the source, which are not always exact repeats. Identical values can stand only once. Where a structure was tested more than once in an assay, its records may differ in their call. The source made the active and inactive calls. Rule for the calls: active = hit-call score of the fitted dose curve at least 0.9, where 1 is the maximum; inactive = score below 0.9.

Columns and labels:
[1] = ATG_NFI_CIS: Attagene CIS-FACTORIAL HepG2 Assay for human Nuclear Factor I (NFI) (AID 2282989); settings: HepG2 cis-regulatory reporter, NFI response element transcription; actives raise or lower the signal
Summary of the method: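 After transient transfection of HepG2 with cis-promoter reporter constructs and 24 h dosing, RNA is reverse-transcribed, amplified, 6-FAM end-labelled and HpaI-digested before capillary analysis. Bidirectional curve fitting against DMSO.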

[2] = target: Myc proto-oncogene protein (Homo sapiens) (UniProt P01106); assay: ATG_Myc_CIS: Attagene CIS-FACTORIAL HepG2 Assay for human Myelocytomatosis (Myc) Proto-Oncogene Transcription Factor (AID 2282990); settings: HepG2, Attagene cis-reporter transcription factor activity; actives raise or lower the signal
Summary of the method: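 After 24 h chemical treatment of HepG2 cells carrying multiplexed cis-regulated reporter constructs, reporter transcripts quantified by RT-PCR and capillary electrophoresis of fluorescent fragments. Gain or loss fitted against DMSO baseline.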

[3] = ATG_NF_kB_CIS: Attagene CIS-FACTORIAL HepG2 Assay for human Nuclear Factor Kappa B (NF-kB) (AID 2282991); settings: HepG2 Attagene cis-factorial NF-kB reporter mRNA; actives raise or lower the signal
Summary of the method: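 HepG2 cells transiently transfected with multiplexed cis-element reporter units measuring endogenous transcription factor activity; reporter mRNA read 24 h after dosing by RT-PCR, fluorescent labelling, HpaI digestion and capillary electrophoresis. Bidirectional fit against DMSO baseline.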

[4] = ATG_NRF2_ARE_CIS: Attagene CIS-FACTORIAL HepG2 Assay for human Nuclear Factor Erythroid 2 Related Factor 2 (NFR2) response to Antioxidant Response Elements (ARE) (AID 2282992); settings: HepG2 Attagene ARE/NRF2 reporter, transcription factor activity; actives raise or lower the signal
Summary of the method: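 Transient MRTU transfection of HepG2; 24 h compound exposure; TriZol RNA, RT with oligo(dT), PCR, 6-FAM primer extension, HpaI cut, CE. Bidirectional fit vs DMSO.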

[5] = ATG_Oct_MLP_CIS: Attagene CIS-FACTORIAL HepG2 Assay for human Octamer-Binding Transcription Factor (Oct) (AID 2282993); settings: HepG2 Attagene cis-factorial Oct reporter, mRNA; actives raise or lower the signal
Summary of the method: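 Cells of the HepG2 line express promoter-controlled reporter sequences whose mRNA levels, after 24 h treatment, are measured by RT-PCR and capillary electrophoresis. Increases and decreases are scored relative to DMSO.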

[6] = target: Cellular tumor antigen p53 (Homo sapiens) (UniProt P04637); assay: ATG_p53_CIS: Attagene CIS-FACTORIAL HepG2 Assay for human p53 Transcription Factor (AID 2282994); settings: HepG2 p53 cis-element reporter, Attagene mRNA; actives raise or lower the signal
Summary of the method: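 HepG2, transient MRTU transfection (cis promoter elements, endogenous TFs); 24 h dosing; RNA isolation, RT-PCR, 6-FAM primer extension, HpaI digest, CE fluorescence; bidirectional fit vs DMSO.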

[7] = BSK_3C_TissueFactor: BioMAP Diversity Plus: 3C Assay for Tissue Factor Biomarker Activity (AID 2282997); settings: BioMAP 3C HUVEC, tissue factor biomarker readout; actives raise or lower the signal
Summary of the method: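 ELISA read-out of Tissue Factor levels on human umbilical vein endothelium collected 24 h after chemical dosing. Gain or loss of signal was fitted relative to DMSO.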

[8] = BSK_3C_uPAR: BioMAP Diversity Plus: 3C Assay for Urokinase-type plasminogen activator receptor (uPAR) Biomarker Activity (AID 2282998); settings: BioMAP 3C HUVEC, uPAR biomarker ELISA; actives raise or lower the signal
Summary of the method: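 Endothelial primary cells of human umbilical vein origin received test chemical; 24 h later uPAR was assayed by ELISA. Fitting was bidirectional, DMSO as negative control.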

[9] = BSK_3C_VCAM1: BioMAP Diversity Plus: 3C Assay for Vascular cell adhesion molecule 1 (VCAM1) Biomarker Activity (AID 2282999); settings: BioMAP 3C HUVEC, VCAM1 ELISA, cytokine-stimulated; actives raise or lower the signal
Summary of the method: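 Endothelial cells from human umbilical vein are treated with test chemical. At 24 h, VCAM-1 is measured by ELISA, and responses in either direction are fitted relative to DMSO.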

[10] = BSK_4H_Eotaxin3: BioMAP Diversity Plus: 4H Assay for Eotaxin 3 Biomarker Activity (AID 2283000); settings: primary human endothelial cells (HUVEC); actives raise or lower the signal
Summary of the method: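 Chemicals were added to human umbilical vein endothelium cultures, and Eotaxin-3 was quantified by ELISA at 24 h. Values were derived by bidirectional fitting with DMSO serving as negative control and activity baseline.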

Measured: AC50

Chain of Myc proto-oncogene protein (Homo sapiens) (P01106 whole entry, looked up, the tested form may be a part): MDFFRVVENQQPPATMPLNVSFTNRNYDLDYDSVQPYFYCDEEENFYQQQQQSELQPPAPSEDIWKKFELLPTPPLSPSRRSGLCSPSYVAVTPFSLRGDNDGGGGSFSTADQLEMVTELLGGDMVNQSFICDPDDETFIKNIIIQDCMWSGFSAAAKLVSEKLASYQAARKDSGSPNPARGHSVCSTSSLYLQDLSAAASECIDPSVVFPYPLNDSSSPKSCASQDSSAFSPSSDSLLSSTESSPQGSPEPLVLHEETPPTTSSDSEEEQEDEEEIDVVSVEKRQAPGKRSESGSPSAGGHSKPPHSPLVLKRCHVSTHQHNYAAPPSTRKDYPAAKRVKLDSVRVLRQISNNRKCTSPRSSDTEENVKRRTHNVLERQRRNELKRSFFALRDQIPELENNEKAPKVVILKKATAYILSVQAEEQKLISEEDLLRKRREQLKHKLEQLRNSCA
Chain of Cellular tumor antigen p53 (Homo sapiens) (P04637 whole entry, looked up): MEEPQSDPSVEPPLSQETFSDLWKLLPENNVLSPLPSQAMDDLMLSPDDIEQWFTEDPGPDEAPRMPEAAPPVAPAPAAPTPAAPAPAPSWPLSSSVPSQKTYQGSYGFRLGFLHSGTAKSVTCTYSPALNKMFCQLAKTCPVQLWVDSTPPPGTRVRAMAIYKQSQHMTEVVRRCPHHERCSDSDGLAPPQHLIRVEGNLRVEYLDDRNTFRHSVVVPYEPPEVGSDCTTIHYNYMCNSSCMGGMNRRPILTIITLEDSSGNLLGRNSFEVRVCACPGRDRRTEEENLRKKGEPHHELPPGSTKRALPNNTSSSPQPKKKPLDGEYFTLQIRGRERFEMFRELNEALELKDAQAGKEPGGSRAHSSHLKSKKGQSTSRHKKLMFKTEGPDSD

C[C@@H]1C[C@H]2[C@@H]3CCC4=CC(=O)C=C[C@]4(C)[C@@]3(F)[C@@H](O)C[C@]2(C)[C@@]1(O)C(=O)COP(=O)(O)O
not listed: [10]
inactive: all other assays above

CCc1ccc(CCOc2ccc(CC3SC(=O)NC3=O)cc2)nc1 (configuration not stated)
inactive: [1] | [2] | [3] | [4] | [5] | [6] | [7] | [8] | [9] | [10]
active: [4] 25.6 µM

OCCC(F)(F)C(F)(F)C(F)(F)C(F)(F)C(F)(F)C(F)(F)F
active: [1] 153 µM | [4] 50.3 µM | [5] 136 µM | [7] 46.3 µM and 30 µM | [8] 43.6 µM and 47.3 µM | [9] 51.7 µM
inactive: [1] | [2] | [4] | [5] | [6] | [7] | [8] | [9]

CC(C)(C)c1cc(C(C)(C)C)c(O)c(C(C)(C)C)c1
active: [1] 54.2 µM | [4] 49.6 µM and 57.1 µM | [5] 27.6 µM and 43.2 µM
inactive: [1] | [2] | [6] | [7] | [8] | [9] | [10]

FC(F)(I)C(F)(F)C(F)(F)C(F)(F)C(F)(F)C(F)(F)I
active: [4] 11.1 µM
inactive: [1] | [2] | [3] | [5] | [6]

OCCC(F)(F)C(F)(F)C(F)(F)C(F)(F)C(F)(F)C(F)(F)C(F)(F)C(F)(F)F
active: [1] 46 µM and 150 µM | [2] 150 µM | [3] 24.4 µM | [4] 24.6 µM and 37.3 µM | [5] 46.6 µM and 113 µM | [6] 150 µM | [7] 43.1 µM and 10.6 µM | [8] 19.5 µM and 16.5 µM | [9] 30 µM and 21.8 µM
inactive: [2] | [3] | [6] | [7] | [8] | [9]

CC(C)(C)CC(C)(C)c1ccc(O)c(-n2nc3ccccc3n2)c1
active: [4] 36.4 µM | [5] 78.5 µM
not listed: [10]
inactive: all other assays above

C#C[C@]1(O)CC[C@H]2[C@@H]3CCC4=CC(=O)CC[C@@H]4[C@H]3CC[C@@]21C
active: [4] 100 µM and 79.6 µM | [7] 15.3 µM | [8] 5.42 µM
inactive: [1] | [2] | [3] | [4] | [5] | [6] | [9] | [10]

c1ccc2c(c1)Cc1ccccc1-2
active: [7] 4.37 µM
not listed: [10]
inactive: all other assays above

CCCCCCCCCCCCc1ccccc1S(=O)(=O)O
not listed: [10]
inactive: all other assays above

C=C(C)C(=O)OCCC(F)(F)C(F)(F)C(F)(F)C(F)(F)C(F)(F)C(F)(F)F
not listed: [10]
inactive: all other assays above

CCCCCCCCCCCCN1CCCC1=O
active: [7] 33.6 µM | [8] 31.1 µM | [9] 35.2 µM
not listed: [10]
inactive: all other assays above

CC[C@H](c1ccc(O)cc1)[C@@H](CC)c1ccc(O)cc1
inactive: [1] | [2] | [3] | [5] | [6]
active: [4] 6.58 µM [middle of 4 runs] | [6] 17.5 µM | [7] 32.5 µM | [8] 21.7 µM | [9] 34.2 µM

O=C(O)Cc1cc(I)c(Oc2cc(I)c(O)c(I)c2)c(I)c1
active: [1] 47.9 µM and 17.2 µM | [2] 48.6 µM and 16.8 µM | [3] 105 µM and 46.1 µM | [4] 17 µM and 16.9 µM | [5] 34.8 µM and 33.3 µM | [7] 24.3 µM
inactive: [6] | [8] | [9]

CC1=C(/C=C/C(C)=C/C=C/C(C)=C/C(=O)O)C(C)(C)CCC1
active: [4] 35.7 µM | [5] 24.2 µM | [6] 20.6 µM | [9] 27.9 µM | [10] 9.37 µM
inactive: [1] | [2] | [3] | [4] | [5] | [6] | [7] | [8]

CCOC(=O)CC(O)(CC(=O)OCC)C(=O)OCC
not listed: [10]
inactive: all other assays above
